Measurements: the supplement of paper PMC7866885, “A novel bicyclic 2,4-diaminopyrimidine inhibitor of Streptococcus suis dihydrofolate reductase” (PeerJ, 2021)
± gives the standard deviation.

The compounds below were run on Streptococcus suis HE06 (assay: percent growth relative to DMSO control; higher = less growth inhibition). Settings: 10 µM; incubation time 18 h.
Protocol: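 CLSI broth microdilution: 5x10^4 CFU of Streptococcus suis (strain P1/7 or HE06) incubated with 10 µM Pathogen Box compound in cation-adjusted Mueller Hinton broth, 37 °C, 5% CO2, 18 h. Growth read as OD600 and expressed as percent of the DMSO-treated control (100%); mean ± SD of three independent experiments.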

Point of comparison: `CN1CCN(c2nccc3[nH]c(-c4cccc(F)c4)cc23)CC1`, percent growth 97.4 ± 6.1%. Against it:
- N=C(N)Nc1ccc(-c2ccc(-c3ccc(NC(=N)N)cc3Cl)o2)c(Cl)c1 — lower, 22.2 ± 37%
- CCCn1c(NC(=O)c2ccc3ccccc3n2)nc2ccccc21 — lower, 0%
- O=C(NC1=NCCS1)c1sc2cc(F)ccc2c1Cl — within error, 93.8 ± 5.2%
- CCN(CC)S(=O)(=O)c1ccc(C(=O)Nc2cc(C)nn2-c2nc(C)c(C)c(=O)[nH]2)cc1 — lower, 0.274 ± 0.47%
- Cc1cc(Nc2ccc(C(F)(F)F)cc2)n2ccnc2n1 — within error, 113 ± 12%
- NS(=O)(=O)c1cccc(-c2ccc3ncc(N4CCOCC4)nc3c2)c1 — within error, 99.2 ± 34%
- O=C(NCCc1c[nH]c2ccccc12)c1cc2ccccc2oc1=O — within error, 104 ± 6%
- Cc1cc(OCC(=O)NCc2ccccc2)c2cc(Br)ccc2n1 — within error, 94.8 ± 9.9%
- Cc1ccc(S(=O)(=O)N2CCN(C(=O)c3cc(-c4ccccc4)[nH]n3)CC2)cc1 — within error, 118 ± 39%
- Cc1cc(NCCc2ccccc2)nc(NC(=N)Nc2ccc(Cl)cc2)n1 — within error, 148 ± 68%
- CCCCCCCCCCCCCCCCOP(=O)([O-])OCC[N+](C)(C)C — higher, 117 ± 7.1%
- CC(=O)N1CCc2cc3nc(C)cc(C)c3cc21 — within error, 88.4 ± 9.8%
- COc1ccc(-c2cncc3ccc(C(=O)NCCCn4ccnc4)nc23)cc1 — within error, 103 ± 28%
- Clc1cccc(C(c2ccc(CN3CCNCC3)cc2)n2ccnc2)c1 (stereo not drawn) — within error, 96.6 ± 38%
- O=C(CN1CCOCC1)Nc1ccc2ncnc(Nc3ccc(OCc4cccc(F)c4)c(Cl)c3)c2c1 — within error, 53.5 ± 39%
- CCC(=O)Nc1ccccc1C(=O)Nc1ccccn1 — within error, 93.7 ± 5.2%
- CCC(NC(=O)c1ccccc1NC(=O)c1ccc(C)cc1)C(=O)OC (stereo not drawn) — within error, 92 ± 4.7%
- N=C(N)c1ccc(-c2cc(-c3ccccc3)on2)cc1 — lower, 85.2 ± 3%
- CCc1nc2ccc(Cl)cn2c1C(=O)NCc1ccc(N2CCC(c3ccc(OC(F)(F)F)cc3)CC2)cc1 — within error, 89.9 ± 15%
- OCc1ccc(-c2cncc(Nc3cccc(Cl)c3)c2)cc1 — within error, 88 ± 13%
- O=C(Nc1ccc2c(c1)B(O)OC2)c1ccccc1C(F)(F)F — within error, 88.2 ± 15%
- Nc1ncc(-c2cn[nH]c2)cc1-c1nc2cc(Cl)cnc2[nH]1 — within error, 90.8 ± 5.4%
- O=C(Nc1cccc(-c2ccc(NCCCN3CCCC3)nc2)c1)c1ccccc1 — within error, 96.7 ± 23%
- CC(C)(C)OC(=O)N1CCN(c2nccc(-c3ccc(-c4ccc(Cl)cc4)s3)n2)CC1 — within error, 88.2 ± 12%
- Cc1cc2ccccc2n1CC(=O)N1CC(C(=O)N2CCCCC2)Oc2ccccc21 (stereo not drawn) — lower, 71.6 ± 13%
- COc1cccc2c(C)nc(N=C(N)N)nc12 — lower, 57.7 ± 22%
- Cc1ccc(NC(=O)c2cc(S(=O)(=O)NC(C)(C)C)ccc2C)nc1 — within error, 207 ± 200%
- C[C@]1(O)C[C@@H](c2nc(-c3ccc4ccc(-c5ccccc5)nc4c3)c3c(N)nccn32)C1 — lower, 81.6 ± 9.1%
- NC(CC(=O)c1ccc(Cl)cc1Cl)C(Cl)(Cl)Cl (stereo not drawn) — within error, 58.8 ± 39%
- N#Cc1ccc(-c2ccc(OCC(N)=O)cc2)cc1 — within error, 91.4 ± 11%
- COc1ccc2nc(C)cc(OCC(=O)NCc3ccccc3)c2c1 — within error, 91.7 ± 11%
- CC(C)(C)n1nc(-c2ccccc2)c2c(N)ncnc21 — within error, 79.7 ± 12%
- O=C(C1CCN(c2cc(-n3cccc3)ncn2)CC1)N1CCc2ccccc2C1 — within error, 106 ± 15%
- CC(C)N=c1cc2n(-c3ccc(Cl)cc3)c3ccccc3nc-2cc1Nc1ccc(Cl)cc1 — lower, 29.6 ± 51%
- CNc1nnc(Sc2cnn(-c3ccccc3)c(=O)c2Cl)s1 — lower, 81.9 ± 1.8%
- O=C(Nc1cnc2ccccc2c1)c1cccc(-n2cnnn2)c1 — higher, 110 ± 2.4%
- CC(C)(C)OC(=O)N1CCC(Cn2nc(-c3cnc4ccccc4c3)c3c(N)ncnc32)CC1 — within error, 88.2 ± 27%
